Article PMC7862700, “An all-to-all approach to the identification of sequence-specific readers for epigenetic DNA modifications on cytosine”

Assays:
Test in all cases: DAPPL (digital affinity profiling via proximity ligation, sequencing); 10 mM Tris-HCl pH 7.5, 50 mM NaCl, 1 mM DTT, 4% glycerol, room temperature, 30 min; GST-TFs on glutathione beads, 16-mer random dsDNA library, 0.1% formaldehyde crosslink after washing; high values mean tight binding
FLI1 = target: T1, FLI1 (Homo sapiens, UniProt Q01543 1-452); conditions: protein: recombinant; tags: N-terminal GST; dsDNA, one strand shown
T1 sequence: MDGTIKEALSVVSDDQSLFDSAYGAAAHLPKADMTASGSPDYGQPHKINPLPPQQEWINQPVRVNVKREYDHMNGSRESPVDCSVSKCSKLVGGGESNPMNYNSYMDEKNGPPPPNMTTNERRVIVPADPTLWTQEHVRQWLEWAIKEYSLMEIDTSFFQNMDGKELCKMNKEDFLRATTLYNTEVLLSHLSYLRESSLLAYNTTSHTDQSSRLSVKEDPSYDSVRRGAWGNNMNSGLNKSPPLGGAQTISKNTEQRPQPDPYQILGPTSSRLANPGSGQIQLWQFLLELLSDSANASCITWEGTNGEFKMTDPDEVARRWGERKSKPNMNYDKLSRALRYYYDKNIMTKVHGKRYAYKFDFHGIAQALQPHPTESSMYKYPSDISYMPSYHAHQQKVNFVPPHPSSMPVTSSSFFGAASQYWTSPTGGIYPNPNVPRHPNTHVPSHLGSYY
Summary of the method: (§1)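 In yeast, human transcription factors were expressed with a GST fusion, then pulled down on glutathione beads and given DNA barcodes. Pooled with a tag-only sample, they were exposed to 200 nmole of a 16-mer random double-stranded DNA library (Tris/NaCl/DTT/glycerol buffer, room temperature, 30 min), washed, crosslinked with 0.1% formaldehyde, proximity-ligated using BsaI/T4 ligase for 1 h at 37 °C, PCR-amplified and read on an Illumina NextSeq500. Each hexamer's frequency of reads for a factor, divided by the matching frequency for the tag-only sample, gives the binding signal.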

ELK1 = target: T2, ELK1 (Homo sapiens, UniProt P19419 1-428); conditions: protein: recombinant; tags: N-terminal GST; dsDNA, one strand shown
T2 sequence: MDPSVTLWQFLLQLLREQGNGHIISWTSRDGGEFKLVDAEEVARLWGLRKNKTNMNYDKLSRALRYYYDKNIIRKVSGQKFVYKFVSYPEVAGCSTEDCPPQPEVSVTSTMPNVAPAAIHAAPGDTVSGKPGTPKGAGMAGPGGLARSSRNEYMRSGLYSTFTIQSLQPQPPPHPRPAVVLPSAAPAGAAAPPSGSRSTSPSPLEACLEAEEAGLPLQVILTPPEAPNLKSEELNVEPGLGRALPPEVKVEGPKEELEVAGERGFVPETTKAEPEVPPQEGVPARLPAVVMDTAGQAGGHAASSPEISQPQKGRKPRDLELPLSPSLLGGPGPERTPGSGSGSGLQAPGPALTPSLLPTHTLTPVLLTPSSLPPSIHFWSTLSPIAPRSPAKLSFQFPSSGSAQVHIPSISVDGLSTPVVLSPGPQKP
Summary of the method: as §1

GABPA = target: T3, GABPA (Homo sapiens, UniProt Q06546 1-454); conditions: protein: recombinant; tags: N-terminal GST; dsDNA, one strand shown
T3 sequence: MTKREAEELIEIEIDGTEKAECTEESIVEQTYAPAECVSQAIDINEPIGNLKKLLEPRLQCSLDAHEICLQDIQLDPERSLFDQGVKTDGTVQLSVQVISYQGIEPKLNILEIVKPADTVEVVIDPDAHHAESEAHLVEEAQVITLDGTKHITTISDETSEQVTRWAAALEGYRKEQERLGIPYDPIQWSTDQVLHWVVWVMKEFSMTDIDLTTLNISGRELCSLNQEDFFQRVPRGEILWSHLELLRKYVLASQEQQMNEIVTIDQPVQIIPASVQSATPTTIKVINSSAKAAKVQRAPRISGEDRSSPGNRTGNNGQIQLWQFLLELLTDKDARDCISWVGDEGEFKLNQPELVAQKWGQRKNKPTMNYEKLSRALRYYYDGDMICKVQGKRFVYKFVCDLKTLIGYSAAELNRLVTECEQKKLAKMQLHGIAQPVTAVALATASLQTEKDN
Summary of the method: as §1

ERG = target: T4, ERG (Homo sapiens, UniProt P11308 1-479); conditions: protein: recombinant; tags: N-terminal GST; dsDNA, one strand shown
T4 sequence: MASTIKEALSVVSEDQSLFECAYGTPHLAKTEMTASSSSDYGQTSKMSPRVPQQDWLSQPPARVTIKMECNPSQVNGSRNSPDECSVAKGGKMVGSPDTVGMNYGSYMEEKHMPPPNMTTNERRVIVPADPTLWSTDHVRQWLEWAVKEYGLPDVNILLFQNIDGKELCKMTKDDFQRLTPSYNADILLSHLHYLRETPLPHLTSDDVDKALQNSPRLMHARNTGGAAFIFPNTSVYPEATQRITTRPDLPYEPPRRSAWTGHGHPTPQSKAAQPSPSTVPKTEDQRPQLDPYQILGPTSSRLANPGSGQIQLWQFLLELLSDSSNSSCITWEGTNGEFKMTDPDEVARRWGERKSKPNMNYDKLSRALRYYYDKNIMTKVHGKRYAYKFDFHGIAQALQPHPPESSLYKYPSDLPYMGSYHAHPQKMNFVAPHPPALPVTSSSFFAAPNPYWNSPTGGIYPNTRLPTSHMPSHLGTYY
Summary of the method: as §1

ELF1 = ELF1 (Homo sapiens, UniProt P32519 1-619); conditions: protein: recombinant; tags: N-terminal GST; dsDNA, one strand shown
Summary of the method: as §1

EHF = target: T5, EHF (Homo sapiens, UniProt Q9NZC4 1-300); conditions: protein: recombinant; tags: N-terminal GST; dsDNA, one strand shown
T5 sequence: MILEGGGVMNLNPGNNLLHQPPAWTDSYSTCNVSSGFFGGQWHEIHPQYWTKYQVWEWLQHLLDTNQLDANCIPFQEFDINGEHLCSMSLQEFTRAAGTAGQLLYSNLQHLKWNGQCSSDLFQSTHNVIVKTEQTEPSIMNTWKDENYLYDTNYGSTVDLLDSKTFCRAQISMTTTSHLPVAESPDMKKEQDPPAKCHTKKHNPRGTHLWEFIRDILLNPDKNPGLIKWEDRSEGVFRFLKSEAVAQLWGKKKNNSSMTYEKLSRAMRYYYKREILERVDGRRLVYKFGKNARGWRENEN
Summary of the method: as §1

SPI1 = SPI1 (Homo sapiens, UniProt P17947 1-270); conditions: protein: recombinant; tags: N-terminal GST; dsDNA, one strand shown
Summary of the method: as §1

SPIB = SPIB (Homo sapiens, UniProt Q01892 1-262); conditions: protein: recombinant; tags: N-terminal GST; dsDNA, one strand shown
Summary of the method: as §1

ELK3 = target: T6, ELK3 (Homo sapiens, UniProt P41970 1-407); conditions: protein: recombinant; tags: N-terminal GST; dsDNA, one strand shown
T6 sequence: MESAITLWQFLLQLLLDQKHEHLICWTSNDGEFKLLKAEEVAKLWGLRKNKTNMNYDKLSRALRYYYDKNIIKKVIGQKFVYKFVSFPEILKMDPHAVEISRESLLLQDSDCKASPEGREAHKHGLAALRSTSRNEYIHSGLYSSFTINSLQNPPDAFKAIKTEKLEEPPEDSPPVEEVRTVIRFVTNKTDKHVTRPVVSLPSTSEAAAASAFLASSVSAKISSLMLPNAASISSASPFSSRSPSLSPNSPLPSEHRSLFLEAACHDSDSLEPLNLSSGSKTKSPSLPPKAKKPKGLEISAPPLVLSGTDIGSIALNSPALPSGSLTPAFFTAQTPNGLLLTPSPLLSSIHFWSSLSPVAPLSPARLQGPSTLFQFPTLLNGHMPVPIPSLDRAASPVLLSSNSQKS
Summary of the method: as §1

FEV = target: T7, FEV (Homo sapiens, UniProt Q99581 1-238); conditions: protein: recombinant; tags: N-terminal GST; dsDNA, one strand shown
T7 sequence: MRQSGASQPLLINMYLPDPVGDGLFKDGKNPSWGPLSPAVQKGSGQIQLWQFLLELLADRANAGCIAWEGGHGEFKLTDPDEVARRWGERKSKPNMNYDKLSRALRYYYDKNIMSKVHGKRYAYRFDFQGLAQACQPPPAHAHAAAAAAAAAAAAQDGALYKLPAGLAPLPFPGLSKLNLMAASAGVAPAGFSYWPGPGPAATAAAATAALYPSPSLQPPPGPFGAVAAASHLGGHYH
Summary of the method: as §1

ETV5 = ETV5 (Homo sapiens, UniProt P41161 1-510); conditions: protein: recombinant; tags: N-terminal GST; dsDNA, one strand shown
Summary of the method: as §1

HSF1 = HSF1 (Homo sapiens, UniProt Q00613 1-529); conditions: protein: recombinant; tags: N-terminal GST; chain copies: 3; dsDNA, one strand shown
Summary of the method: as §1

SPIC = target: T8, SPIC (Homo sapiens, UniProt Q8N5J4 1-248); conditions: protein: recombinant; tags: N-terminal GST; dsDNA, one strand shown
T8 sequence: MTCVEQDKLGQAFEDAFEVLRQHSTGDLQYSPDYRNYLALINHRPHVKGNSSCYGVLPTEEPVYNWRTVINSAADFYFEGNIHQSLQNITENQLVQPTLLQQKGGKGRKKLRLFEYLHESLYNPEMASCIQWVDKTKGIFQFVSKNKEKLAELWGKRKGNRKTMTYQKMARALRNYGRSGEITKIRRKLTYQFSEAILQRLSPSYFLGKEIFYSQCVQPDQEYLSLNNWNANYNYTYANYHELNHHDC
Summary of the method: as §1

ELF4 = ELF4 (Homo sapiens, UniProt Q99607 1-663); conditions: protein: recombinant; tags: N-terminal GST; dsDNA, one strand shown
Summary of the method: as §1

ELK4 = target: T9, ELK4 (Homo sapiens, UniProt P28324-2 1-405); conditions: protein: recombinant; tags: N-terminal GST; dsDNA, one strand shown
T9 sequence: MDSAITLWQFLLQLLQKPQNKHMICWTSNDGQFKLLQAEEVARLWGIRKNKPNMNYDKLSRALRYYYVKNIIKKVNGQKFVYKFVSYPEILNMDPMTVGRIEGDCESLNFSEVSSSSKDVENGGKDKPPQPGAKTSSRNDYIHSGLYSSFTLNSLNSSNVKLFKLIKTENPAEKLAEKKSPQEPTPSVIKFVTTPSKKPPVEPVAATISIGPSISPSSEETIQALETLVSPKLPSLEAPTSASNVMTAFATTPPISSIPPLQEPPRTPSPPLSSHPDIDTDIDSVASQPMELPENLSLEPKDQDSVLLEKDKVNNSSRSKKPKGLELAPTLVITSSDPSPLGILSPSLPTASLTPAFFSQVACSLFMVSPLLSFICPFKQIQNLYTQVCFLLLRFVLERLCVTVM
Summary of the method: as §1

ETV2 = target: T10, ETV2 (Homo sapiens, UniProt O00321 1-342); conditions: protein: recombinant; tags: N-terminal GST; dsDNA, one strand shown
T10 sequence: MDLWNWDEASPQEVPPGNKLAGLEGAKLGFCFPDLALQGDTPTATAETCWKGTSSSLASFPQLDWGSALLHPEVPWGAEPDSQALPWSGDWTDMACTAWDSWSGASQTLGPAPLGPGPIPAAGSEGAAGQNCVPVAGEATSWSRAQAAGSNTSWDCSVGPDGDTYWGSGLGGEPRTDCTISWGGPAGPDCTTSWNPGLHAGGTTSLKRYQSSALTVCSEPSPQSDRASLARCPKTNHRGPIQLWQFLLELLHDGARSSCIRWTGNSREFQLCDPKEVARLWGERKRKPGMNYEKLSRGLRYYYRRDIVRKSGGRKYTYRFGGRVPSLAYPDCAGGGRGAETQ
Summary of the method: as §1

ELF3 = target: T11, ELF3 (Homo sapiens, UniProt P78545 1-371); conditions: protein: recombinant; tags: N-terminal GST; dsDNA, one strand shown
T11 sequence: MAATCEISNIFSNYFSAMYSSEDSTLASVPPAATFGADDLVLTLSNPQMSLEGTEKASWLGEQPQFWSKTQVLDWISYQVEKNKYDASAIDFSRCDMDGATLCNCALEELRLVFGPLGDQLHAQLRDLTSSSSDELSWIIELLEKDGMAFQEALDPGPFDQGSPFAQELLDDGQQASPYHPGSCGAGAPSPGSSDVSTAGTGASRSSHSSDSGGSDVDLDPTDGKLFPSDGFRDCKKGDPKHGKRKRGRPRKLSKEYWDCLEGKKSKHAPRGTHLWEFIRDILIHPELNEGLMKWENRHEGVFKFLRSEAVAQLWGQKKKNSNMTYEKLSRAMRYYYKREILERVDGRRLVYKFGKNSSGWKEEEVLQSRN
Summary of the method: as §1

CRX = CRX (Homo sapiens, UniProt O43186 1-299); conditions: protein: recombinant; tags: N-terminal GST; dsDNA, one strand shown
Summary of the method: as §1

ETV1 = ETV1 (Homo sapiens, UniProt P50549 1-477); conditions: protein: recombinant; tags: N-terminal GST; dsDNA, one strand shown
Summary of the method: as §1

Sequence of HSF1 (Q00613 whole entry): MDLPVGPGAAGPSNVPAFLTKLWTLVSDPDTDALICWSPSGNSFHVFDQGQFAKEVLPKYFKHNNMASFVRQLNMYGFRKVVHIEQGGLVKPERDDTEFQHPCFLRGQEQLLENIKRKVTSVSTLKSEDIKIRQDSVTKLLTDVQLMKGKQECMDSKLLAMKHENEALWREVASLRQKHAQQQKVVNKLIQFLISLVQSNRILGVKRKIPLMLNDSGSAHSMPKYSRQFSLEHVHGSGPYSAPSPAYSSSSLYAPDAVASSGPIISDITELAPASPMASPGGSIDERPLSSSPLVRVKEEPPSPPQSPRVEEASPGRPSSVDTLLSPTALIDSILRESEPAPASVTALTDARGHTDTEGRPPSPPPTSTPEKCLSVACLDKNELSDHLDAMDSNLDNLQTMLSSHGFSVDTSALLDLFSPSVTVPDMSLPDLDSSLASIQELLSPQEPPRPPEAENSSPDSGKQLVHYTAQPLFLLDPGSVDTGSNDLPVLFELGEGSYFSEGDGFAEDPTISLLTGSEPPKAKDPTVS
Sequence of ETV5 (P41161 whole entry): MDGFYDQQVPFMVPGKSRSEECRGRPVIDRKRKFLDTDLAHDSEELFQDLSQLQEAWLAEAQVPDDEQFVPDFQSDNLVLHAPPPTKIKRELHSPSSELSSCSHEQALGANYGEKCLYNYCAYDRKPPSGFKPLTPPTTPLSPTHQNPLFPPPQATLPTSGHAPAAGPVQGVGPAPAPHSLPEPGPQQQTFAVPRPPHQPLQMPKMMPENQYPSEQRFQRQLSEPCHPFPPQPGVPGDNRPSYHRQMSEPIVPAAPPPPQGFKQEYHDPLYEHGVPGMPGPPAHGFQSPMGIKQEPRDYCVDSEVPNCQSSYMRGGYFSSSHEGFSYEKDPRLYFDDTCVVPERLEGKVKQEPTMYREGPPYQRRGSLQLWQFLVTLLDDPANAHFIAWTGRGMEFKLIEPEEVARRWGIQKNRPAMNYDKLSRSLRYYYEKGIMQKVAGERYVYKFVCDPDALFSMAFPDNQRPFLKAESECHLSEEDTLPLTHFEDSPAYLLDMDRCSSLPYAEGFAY
Sequence of ELF1 (P32519 whole entry): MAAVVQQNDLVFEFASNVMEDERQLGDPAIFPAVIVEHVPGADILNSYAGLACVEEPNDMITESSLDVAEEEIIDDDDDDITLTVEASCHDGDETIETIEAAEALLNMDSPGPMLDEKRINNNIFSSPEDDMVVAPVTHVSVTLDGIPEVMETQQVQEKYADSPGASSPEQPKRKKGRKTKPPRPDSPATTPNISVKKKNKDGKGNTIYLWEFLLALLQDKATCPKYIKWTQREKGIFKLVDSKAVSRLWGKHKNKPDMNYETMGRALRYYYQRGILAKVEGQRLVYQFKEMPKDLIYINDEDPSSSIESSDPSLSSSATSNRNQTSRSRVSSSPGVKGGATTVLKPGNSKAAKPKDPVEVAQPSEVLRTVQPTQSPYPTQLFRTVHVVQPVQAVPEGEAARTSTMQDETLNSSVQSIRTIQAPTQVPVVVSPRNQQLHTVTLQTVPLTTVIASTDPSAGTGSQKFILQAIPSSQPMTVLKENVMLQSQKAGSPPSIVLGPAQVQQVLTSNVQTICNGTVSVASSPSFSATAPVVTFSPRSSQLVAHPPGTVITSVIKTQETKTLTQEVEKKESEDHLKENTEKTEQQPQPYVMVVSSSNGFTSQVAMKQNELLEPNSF
Sequence of CRX (O43186 whole entry): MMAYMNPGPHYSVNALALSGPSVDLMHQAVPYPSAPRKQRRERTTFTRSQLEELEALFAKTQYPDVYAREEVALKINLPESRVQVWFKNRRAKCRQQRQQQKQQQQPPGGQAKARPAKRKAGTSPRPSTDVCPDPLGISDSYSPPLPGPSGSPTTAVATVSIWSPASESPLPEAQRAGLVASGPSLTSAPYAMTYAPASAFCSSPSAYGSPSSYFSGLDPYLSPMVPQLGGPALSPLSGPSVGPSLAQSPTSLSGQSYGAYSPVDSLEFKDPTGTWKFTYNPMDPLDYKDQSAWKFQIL
Sequence of SPIB (Q01892 whole entry): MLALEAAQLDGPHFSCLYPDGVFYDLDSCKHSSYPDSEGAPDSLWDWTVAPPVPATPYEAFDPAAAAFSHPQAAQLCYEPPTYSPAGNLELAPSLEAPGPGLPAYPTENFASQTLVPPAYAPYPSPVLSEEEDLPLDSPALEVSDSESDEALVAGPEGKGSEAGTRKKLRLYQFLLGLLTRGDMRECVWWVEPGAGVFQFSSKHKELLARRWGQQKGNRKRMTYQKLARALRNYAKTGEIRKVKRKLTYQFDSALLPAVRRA
Sequence of ETV1 (P50549 whole entry): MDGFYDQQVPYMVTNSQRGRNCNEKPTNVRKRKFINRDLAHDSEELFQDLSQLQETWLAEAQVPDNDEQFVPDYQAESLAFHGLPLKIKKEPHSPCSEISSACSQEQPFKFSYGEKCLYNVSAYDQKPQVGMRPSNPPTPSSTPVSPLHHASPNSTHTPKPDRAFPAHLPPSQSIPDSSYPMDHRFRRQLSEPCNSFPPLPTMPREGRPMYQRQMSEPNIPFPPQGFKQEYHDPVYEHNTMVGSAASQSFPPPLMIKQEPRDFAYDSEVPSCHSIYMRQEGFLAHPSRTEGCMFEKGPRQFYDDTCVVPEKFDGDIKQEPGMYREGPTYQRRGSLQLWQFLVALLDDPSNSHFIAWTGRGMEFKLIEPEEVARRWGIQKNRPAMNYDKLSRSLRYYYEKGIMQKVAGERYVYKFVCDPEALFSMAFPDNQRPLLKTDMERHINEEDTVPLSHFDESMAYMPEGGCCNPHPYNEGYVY
Sequence of ELF4 (Q99607 whole entry): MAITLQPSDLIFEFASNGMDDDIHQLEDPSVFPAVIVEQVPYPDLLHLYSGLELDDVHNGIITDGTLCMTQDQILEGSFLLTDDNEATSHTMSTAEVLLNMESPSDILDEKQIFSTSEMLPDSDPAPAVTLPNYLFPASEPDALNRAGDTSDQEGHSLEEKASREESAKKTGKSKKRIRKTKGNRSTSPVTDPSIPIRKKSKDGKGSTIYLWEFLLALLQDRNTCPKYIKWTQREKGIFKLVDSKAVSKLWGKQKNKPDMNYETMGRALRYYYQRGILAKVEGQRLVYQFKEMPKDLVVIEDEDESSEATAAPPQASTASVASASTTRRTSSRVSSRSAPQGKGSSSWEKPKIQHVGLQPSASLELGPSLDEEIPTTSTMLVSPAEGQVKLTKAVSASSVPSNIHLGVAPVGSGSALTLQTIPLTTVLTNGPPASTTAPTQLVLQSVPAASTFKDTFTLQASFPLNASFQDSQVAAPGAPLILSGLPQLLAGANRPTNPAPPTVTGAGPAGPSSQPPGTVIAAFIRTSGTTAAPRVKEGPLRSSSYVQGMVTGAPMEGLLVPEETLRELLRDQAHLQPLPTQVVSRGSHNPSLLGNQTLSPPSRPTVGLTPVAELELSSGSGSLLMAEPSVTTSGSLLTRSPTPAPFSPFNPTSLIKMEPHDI

In the case of TCCGAT, the binding signal (FLI1) is reported as 1.32 fold enrichment (6-mer frequency, TF over GST control), the binding signal (ELK1) is reported as 1.37 fold enrichment (6-mer frequency, TF over GST control) and the binding signal (GABPA) is reported as 1.17 fold enrichment (6-mer frequency, TF over GST control). For the same sequence, the binding signal (ERG) was 1.51 fold enrichment (6-mer frequency, TF over GST control), the binding signal (ELF1) was 1.27 fold enrichment (6-mer frequency, TF over GST control) and the binding signal (EHF) was 1.36 fold enrichment (6-mer frequency, TF over GST control). The binding signal (SPI1) was 1.29 fold enrichment (6-mer frequency, TF over GST control), the binding signal (SPIB) was 1.24 fold enrichment (6-mer frequency, TF over GST control) and the binding signal (ELK3) was 1.27 fold enrichment (6-mer frequency, TF over GST control). The binding signal (FEV) was 1.41 fold enrichment (6-mer frequency, TF over GST control), the binding signal (ETV5) was 1.3 fold enrichment (6-mer frequency, TF over GST control) and the binding signal (HSF1) was 1.42 fold enrichment (6-mer frequency, TF over GST control). The binding signal (SPIC) was 1.25 fold enrichment (6-mer frequency, TF over GST control), the binding signal (ELF4) was 1.22 fold enrichment (6-mer frequency, TF over GST control) and the binding signal (ELK4) was 1.25 fold enrichment (6-mer frequency, TF over GST control). For the same sequence, the binding signal (ETV2) was 1.15 fold enrichment (6-mer frequency, TF over GST control), the binding signal (ELF3) was 1.23 fold enrichment (6-mer frequency, TF over GST control) and the binding signal (CRX) was 1.94 fold enrichment (6-mer frequency, TF over GST control). For the same sequence, the binding signal (ETV1) was 1.3 fold enrichment (6-mer frequency, TF over GST control).
